From PubChem BioAssay (NCATS)
Results filed as inconclusive are left out. Active and inactive are the calls of the source. The call rests on the fitted dose curve; in most records, active means well fitted inhibition curve with a large enough effect; inconclusive means small, poorly fitted or top-dose-only effect; inactive means flat fitted curve, though single readings scatter.

Test system: CRL-7250
Assay: Cytotoxic Profiling of Annotated Libraries Using Quantitative High-Throughput Screening (AID 1296008); further: nearly all actives have a fitted effect of over 60% in size
Conditions: Five cell lines viability, CellTiter-Glo ATP luminescence, 48-72 h; max response: stronger effect = lower value
How it was run: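 Cytotoxicity was measured as CellTiter-Glo ATP luminescence, read after 10 min at room temperature. Compound treatment of the cells lasted 48 or 72 hr at 37 degrees Celsius in a qHTS format.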
On the % scale 0 is the no-effect control and ±100 the full control effect.

Row | Structure (SMILES) | max response | outcome
1 | Oc1ccc2c(-c3c(-c4ccccn4)nn4c3CCC4)ccnc2c1 | -1.66% (inactive) | 
2 | C=C1C(=O)O[C@@H]2CC(C)=C([C@@H](C)CCCOC(C)=O)[C@@H](O)[C@H]12 | 0.455% (inactive) | 
3 | COC(=O)c1[nH]c(=O)c2ccccc2c1-c1ccc[nH]1 |  | inactive
4 | C[C@@H]1O[C@@H](O[C@@H]2[C@@H](O)[C@H](O[C@H]3[C@H](O[C@H]4CC[C@@]5(C)C(CC[C@]6(C)C5CC=C5[C@@H]7CC(C)(C)CC[C@]7(C(=O)O[C@@H]7O[C@H](CO)[C@@H](O)[C@H](O)[C@H]7O)CC[C@]56C)C4(C)C)O[C@H](C(=O)O)[C@@H](O)[C@@H]3O)OC[C@H]2O)[C@H](O)[C@H](O)[C@H]1O (stereo partly drawn) | 2.65% (inactive) | 
5 | CC1(C)O[C@H]2CC(=O)OC[C@@]23C1=C(O)C(=O)[C@]1(C)C3CC[C@@]2(C)[C@H](c3ccoc3)OC(=O)[C@H]3O[C@]321 (stereo partly drawn) |  | inactive
6 | CC1(C)CC[C@]2(C(=O)O)CC[C@]3(C)C(=CCC4[C@@]5(C)C[C@@H](O)[C@H](O)[C@@](C)(CO)C5CC[C@]43C)C2C1 (stereo partly drawn) |  | inactive
7 | C[C@@H]1O[C@@H](O[C@H]2[C@H](O[C@H]3[C@H](O[C@H]4CC[C@@]5(C)C(CC[C@]6(C)C5CC=C5[C@@H]7CC(C)(C)C[C@@H](O)[C@]7(C)CC[C@]56C)[C@@]4(C)CO)O[C@H](C(=O)O)[C@@H](O)[C@@H]3O)O[C@H](C(=O)O)[C@H](O)[C@@H]2O)[C@H](O)[C@H](O)[C@H]1O (stereo partly drawn) | -5.52% (inactive) | 
8 | Cc1sc(C)c(C(=O)NC2(c3ccc(C(=O)O)cc3)CC2)c1Cc1ccc(C(F)(F)F)cc1 | -2.74% (inactive) | 
